Bioassay records as filed in PubChem BioAssay.
Only some compounds are listed: those with a hit (about 13% of all), similar ones and a draw of the others.
4-MU autofl: compounds fluorescent in 4-MU spectral region | compound autofluorescence, 340/450 nm, 4-MU equivalents; active compounds read high | max dye-equivalent concentration, M | 59,000 tested, 11% active | AID 589; in the data active = max dye-equivalent concentration above about 10 nM; inconclusive = mostly about 1.1 nM to 9.6 nM
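Intrinsic fluorescence at 340/450 nm (ex/em) was read after 15 min at room temperature in pH 8.0, 100 mM Tris. Each compound concentration expressed as 4-MU-equivalent concentration from a six-point 4-MU standard series on each plate.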
AID923: qHTS Assay for Allosteric/Competitive Inhibitors of Caspase-1: Spectroscopic Profiling in AFC Spectral Region. compound fluorescence, AFC spectral region (405/520 nm). Potency, µM (top dose mostly 57.5 µM), most hits filed as activators. 75,000 tested, 1.1% active
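Baseline compound fluorescence (AFC region, 405 nm ex/520 nm em) taken from the intercept of kinetic reads with 50 nM caspase-1 and 5 uM Ac-WEHD-AFC; normalized to an on-plate AFC standard curve; compounds titrated up to 57 uM.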
HSD17B inh: blocks hydroxysteroid 17-beta dehydrogenase activity. Q99714. 75,000 tested, 7.6% active. recombinant HSD17B10, NADH fluorescence kinetic. Potency, µM (titrated, usually from 57.1 µM), usual class: inhibitors;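 also: the protocol describes HADH2 (HSD17B10) and not the HSD17B4 of the title; nearly all actives have a fitted effect of over 70% in size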
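His-tagged E. coli-expressed HADH2 at 20 nM in 100 mM Tris-HCl pH 9.0 with 0.01 % Tween-20, preincubated 15 min with compound at room temperature. Reaction with 1 mM NAD+ and 90 uM beta-hydroxybutyryl coenzyme A; NADH fluorescence (360/450 nm) read kinetically over 4 min, last minus first point.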
A350 fluor: A350 region autofluorescence | Compound autofluorescence, 340/450 nm, Alexa 350 dye-equivalents; active compounds read high | 59,000 tested, 11% active | max dye-equivalent concentration, M | AID 590; in the data active = max dye-equivalent concentration above about 10 nM; inconclusive = mostly about 1.1 nM to 9.6 nM
HADH2 inhib: HADH2 (human) dehydrogenase inhibition | 73,000 tested, 3.4% active | AID 886 | recombinant HADH2, NADH fluorescence, beta-hydroxybutyryl-CoA | Q99714 | Potency, µM (series often up to 57.1 µM), usual class: inhibitors; also: nearly all actives have a fitted effect of over 60% in size
Target sequence (Q99714 whole entry, looked up, one chain of several): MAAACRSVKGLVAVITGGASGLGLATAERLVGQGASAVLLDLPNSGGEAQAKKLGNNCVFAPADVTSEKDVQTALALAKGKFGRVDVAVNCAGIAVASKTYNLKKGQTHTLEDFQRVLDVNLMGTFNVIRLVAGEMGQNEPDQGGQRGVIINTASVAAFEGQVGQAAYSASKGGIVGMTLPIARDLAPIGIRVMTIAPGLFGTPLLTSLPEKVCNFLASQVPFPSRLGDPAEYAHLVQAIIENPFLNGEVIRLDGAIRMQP
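NADH fluorescence (ex 360/em 450 nm) read every 30 s for 4 min; activity taken as last-minus-first time point difference. Enzyme 20 nM, NAD+ 1 mM, beta-hydroxybutyryl-CoA 90 uM, pH 9.0 Tris buffer.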
GBA mod: human lysosomal glucosylceramidase modulation; 48,000 tested, 1.1% active; Potency, µM; purified enzyme, resorufin glucoside fluorescence (screen aimed at inhibitors), 20 min; AID 360; P04062; in the data active = potency below about 15 µM; inconclusive = mostly about 16 µM to 33 µM;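 also: the screen sought inhibitors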
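Normal human glucocerebrosidase (0.2 nM final) was assayed with resorufin β-D-glucopyranoside (30 uM final) in 50mM citric acid/KH2PO4, 10mM sodium taurocholate, 0.01% tween-20, pH 5.9. Compounds were titrated; fluorescence (Ex 548, Em 600) read after 20 min at RT.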
Numbers stand for hits; ! = not confirmed by another sample; [ ] = another dose, or the depositor's remark. Unless noted, calls follow the shape of the dose curve; as a rule, active = well fitted curve in the direction sought with a large enough effect; inconclusive = small, poorly fitted or top-dose-only effect, or another doubt; inactive = no such curve, though single readings can be large; an effect the other way counts as inactive or inconclusive.

For COc1c(O)cc2oc3cc(O)c(CC=C(C)C)c(O)c3c(=O)c2c1CC=C(C)C the results were 4-MU autofl inactive, AID923 inactive, HSD17B inh 10µM!, A350 fluor inactive and HADH2 inhib inactive.
CC1CCN(C(=O)c2ccc3c(c2)OCCO3)CC1 was read as 4-MU autofl inactive, AID923 inactive, HSD17B inh inactive, A350 fluor inactive, HADH2 inhib inactive and GBA mod inactive.
`O=C1CCCC2=C1C1(CCCCC1)N=C(Nc1nc3ccccc3o1)N2` gave 4-MU autofl inconclusive, AID923 inactive, HSD17B inh inconclusive, A350 fluor inconclusive, HADH2 inhib inactive and GBA mod inactive.
`Cc1cc(C(C)(C)C)cc(CNC2CCCCC2)c1O` gave 4-MU autofl inactive, AID923 inactive[11.5 µM], HSD17B inh inactive[11.4 µM], A350 fluor inactive and HADH2 inhib inactive[11.4 µM].
`COc1cc(NC(=O)c2cccs2)ccc1NC(=O)c1ccco1` gave 4-MU autofl 1.3e-07M, AID923 inactive, HSD17B inh inactive, A350 fluor 1.4e-07M, HADH2 inhib inconclusive and GBA mod inactive.
`Nc1ccnc(C(F)(F)F)c1C(=O)c1ccccc1` gave 4-MU autofl inactive, AID923 inactive, HSD17B inh inactive, A350 fluor inactive, HADH2 inhib inconclusive and GBA mod inactive.
Screening Cc1cc(=O)oc2cc(Oc3ncccn3)ccc12 returned 4-MU autofl 1.47e-07M, AID923 inactive, HSD17B inh 31.6µM, A350 fluor 1.34e-07M, HADH2 inhib inactive and GBA mod inactive.
For COc1ccc2c(=O)c(N3C(=O)c4ccccc4C3=O)c(C)oc2c1 the results were AID923 inactive, HSD17B inh inactive and HADH2 inhib inactive.
For O=C(CCCn1c(=S)[nH]c2cc3c(cc2c1=O)OCO3)N1CCN(c2ccccc2F)CC1 the results were 4-MU autofl inactive, AID923 inactive, HSD17B inh inactive, A350 fluor inactive and HADH2 inhib inactive.
Screening Cn1c(=O)n(CC(=O)NC2CCCCC2)c(=O)c2ccccc21 returned 4-MU autofl inactive, AID923 inactive, HSD17B inh inactive, A350 fluor inactive, HADH2 inhib inactive and GBA mod inactive.
`COc1ccc2c(C)c(Cl)c(=O)oc2c1` gave AID923 inactive, HSD17B inh 25.1µM and HADH2 inhib 10µM.
O=C(CCC(=O)CCN1CCCCC1)CCN1CCCCC1 was read as 4-MU autofl 9.39e-07M and A350 fluor 1.18e-06M.
O=C1CCCC2=C1C1(CCCC1)N=C(Nc1nc3ccccc3o1)N2 was read as 4-MU autofl 9.6e-08M, AID923 inactive, HSD17B inh inactive, A350 fluor 1.35e-07M, HADH2 inhib inactive and GBA mod inactive.
Screening COc1ccc2c(C)cc(=O)oc2c1 returned AID923 inactive and HSD17B inh 31.6µM.
Brc1ccc2[nH]c3nc(SCCN4CCOCC4)nnc3c2c1 was read as 4-MU autofl inactive, AID923 inactive, HSD17B inh inactive, A350 fluor inactive, HADH2 inhib inactive and GBA mod 9.59.
COC(=O)c1cc(=O)c2ccc(OC)cc2o1 was read as AID923 inactive, HSD17B inh inactive and HADH2 inhib inactive.
Screening CCOc1ccc(C2CC(c3ccc(F)cc3)n3ncnc3N2)cc1 (stereo not given) returned AID923 inactive, HSD17B inh inactive and HADH2 inhib inactive.
Screening COc1ncc2nc(-c3ccccc3)c(=O)n(CCC#N)c2n1 returned 4-MU autofl 1.3e-08M, AID923 inactive, HSD17B inh 25µM, A350 fluor 1.8e-08M and HADH2 inhib 40µM.
`CC(=O)N1CCC2(CC1)CN(c1ccncc1)C2` gave 4-MU autofl inactive, AID923 inactive, HSD17B inh inactive, A350 fluor inactive and HADH2 inhib inactive.
